This note sets out measurements from PubChem BioAssay (Tox21).

Where “and” joins values, the source holds several entries; their conditions need not be identical. Identical values can stand only once. Records with an inconclusive call do not appear. Some structures have more than one record in an assay (separate samples or runs), and their calls can disagree. Calls of active or inactive are those of the source. Unless noted, calls follow the shape of the dose curve; as a rule, active = well fitted curve in the direction sought with a large enough effect in the repeat runs; inconclusive = weak or mixed curves; inactive = no such curve, though single readings can be large; an effect the other way counts as inactive or inconclusive.

The nature of test [1]: qHTS assay to identify small molecule agonists of the hypoxia (HIF-1) signaling pathway - cell viability counter screen (AID 1224844; calls by dose curve; also: nearly all actives have a fitted effect of over 50% in size; also: potency is read from the fitted curve at half-maximal effect). The essentials: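 ME-180 HRE-bla cells, 2,000/well, 0.5% dialyzed FBS; 5 hr settle, 17 hr compound at 37C/5% CO2; CCF4-AM reporter read first, then CellTiter-Glo luminescence after 30 min RT.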
In general terms: qHTS replaces the single test concentration by a dilution series.

Test [2] is described as follows: qHTS assay to identify small molecule agonists of H2AX (AID 1224845; active = well fitted activation curve with a large enough effect in the signal ratio in the repeat runs, not every such curve was filed as active; the % refers to the signal ratio; also: potency is read from the fitted curve at half-maximal effect). In outline:
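Wild-type CHO-K1 cells plated overnight, then exposed 3 hr at 37C to compounds at 15 concentrations (0.76% DMSO). Lysed, then HTRF anti-pH2AX(S139)-cryptate/anti-H2AX-d2 detection after 24 hr at room temperature; emissions 665 and 620 nm.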

A short description of test [3]: qHTS assay to identify small molecule agonists of the hypoxia (HIF-1) signaling pathway (AID 1224846; active = well fitted activation curve with a large enough effect in the signal ratio in the repeat runs, not every such curve was filed as active; the % refers to the signal ratio). In outline:
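Cell line: CellSensor HRE-bla ME-180; 2,000 cells/well; 0.5% dialyzed FBS; 5 h preincubation; DMSO compound pin transfer; 17 h, 37C, 5% CO2; CCF4-AM added; bla FRET signal scored for activation.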

The nature of test [4]: qHTS assay to identify small molecule agonists of H2AX - cell viability counter screen (AID 1224847; calls by dose curve; also: nearly all actives have a fitted effect of over 30% in size; also: potency is read from the fitted curve at half-maximal effect). The essentials: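 After overnight plating of 1000 CHO-K1 cells per well, a 15-concentration compound series was applied for 3 hr at 37C. Luminescence from CellTiter-Glo, read following 30 min at room temperature, reflected cell viability.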
Test [5] is described as follows: qHTS RealTime-Glo MT Cell Viability Assay in HepG2 cells - 24 hour (AID 1224867). Also: nearly all actives have a fitted effect of over 50% in size. Also: potency is read from the fitted curve at half-maximal effect. The essentials:
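HepG2 cells were seeded at 600 cells/well together with NanoLuc luciferase and a cell-permeant prosubstrate, preincubated 5 h at 37 C/5% CO2, then pin-dosed with compounds in DMSO. Nonlytic luminescence from viable cells was read at each time point.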

Test [6] can be described thus: qHTS RealTime-Glo MT Cell Viability Assay in HEK293 cells - 32 hour (AID 1224868). Also: nearly all actives have a fitted effect of over 50% in size. Also: potency is read from the fitted curve at half-maximal effect. In outline:
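HEK293 cells were seeded at 600 cells/well together with NanoLuc luciferase and cell-permeant prosubstrate, preincubated 5 h at 37 C/5% CO2, then given compound in DMSO by pintool. Luminescence from viable-cell prosubstrate reduction was read repeatedly over 40 h.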

Test [7] is described as follows: qHTS RealTime-Glo MT Cell Viability Assay in HepG2 cells - 40 hour (AID 1224870). Also: nearly all actives have a fitted effect of over 50% in size. Also: potency is read from the fitted curve at half-maximal effect. The essentials:
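HepG2 cells mixed with RealTime-Glo MT reagents (NanoLuc plus cell-permeant prosubstrate) were seeded at 600 cells/well, incubated 5 h at 37 C/5% CO2, then pinned with compounds in DMSO; nonlytic luminescence tracked viability during 40 h treatment.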

Test [8] is described as follows: qHTS assay to identify small molecule antagonists of the estrogen related receptor (ERR) signaling pathway from Tox21 library (AID 1224848). Also: nearly all actives have a fitted effect of over 50% in size. Also: potency is read from the fitted curve at half-maximal effect. The essentials: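 Screening used an ERR reporter line supplied by NTP, exposed for 18 h at 37 C to library compounds delivered in DMSO. Signal was luciferase luminescence developed with ONE-Glo at room temperature for 30 min.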

The nature of test [9]: qHTS assay to identify small molecule agonists of the estrogen related receptor (ERR) signaling pathway from Tox21 library (AID 1224849; calls by dose curve; also: nearly all actives have a fitted effect of over 15% in size). The following applies: ERR reporter cell line, ONE-Glo luciferase, 18 h. In outline:
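ERR cells, 6 h pre-incubation 37 C/5% CO2; cpd in DMSO pinned; 18 h 37 C; ONE-Glo added, 30 min RT; luminescence read. Agonist mode, qHTS.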

Test [10] in a line: A CellTox Green Cytotoxicity Assay to monitor cytotoxicity in HEK293 cells - 0 hour (AID 1224869). Also: nearly all actives have a fitted effect of over 50% in size. Also: potency is read from the fitted curve at half-maximal effect. The essentials:
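Nonlytic real-time cytotoxicity: HEK293 + CellTox Green reagent plated, 5 h preincubation, pintool compound addition (23 nL in DMSO), 37 C for 40 h, fluorescence measured at successive time points.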
% is scaled to controls: 0 for no effect and ±100 for the full control effect.

Turning to `CN(C)c1nc(=O)n(C2CCCCC2)c(=O)n1C`, the Potency entry in [1], in [2], in test [4], in test [5], in test [6] and in test [7] was “inactive” throughout. In addition, in [3], the compound was classed as inactive.

As for `CCN(CC)C(=O)C(C)Oc1cccc2ccccc12` (stereo not given), the Potency result in test [1], in test [2], in [5], in test [6] and in test [7] was “inactive” each time. Also, in [3], the compound was classed as inactive.

Take `N#CCCCCC#N`: the Potency entry in [1], in test [2], in [4], in test [8], in test [5] and in test [6] was “inactive” each time. In addition, the Potency result in test [7] is “inactive”. The activity change, positive = activation in test [9] (at 92.4 µM (top of the series)) is 8.89% (inactive) and 3.44% (inactive).

Consider `CCCCOCC1CO1` (stereo not given), for which the Potency entry in [1], in test [2], in test [4], in test [8], in test [5] and in test [6] was “inactive” throughout. The Potency result in test [7] was “inactive”. Moreover, the activity change, positive = activation in test [9] (at 92.4 µM (top of the series)) is 0.0042% (inactive) and -11% (inactive). In addition, in test [10], the Potency entry is “inactive and 19.5 µM (active)”.

On to `O=C1CCCO1`, for which the Potency result in [1], in test [2], in test [4], in test [8], in test [5] and in test [6] was “inactive” each time. Also, the Potency entry in test [10] and in test [7] was “inactive” throughout. Besides, the activity change, positive = activation in test [9] (at 92.4 µM (top of the series)) is 3.83% (inactive) and -0.0508% (inactive).

As for `COP(=S)(OC)Oc1ccc(S(=O)(=O)N(C)C)cc1`, the Potency entry in test [1], in test [2], in test [4], in [8], in test [5] and in [6] was “inactive” throughout. Moreover, in test [7], the Potency result is “inactive”. Further, the activity change, positive = activation in [9] (at 42.5 µM (top of the series)) was -5.44% (inactive); in [9] (at 92.4 µM (top of the series)), -12.4% (inactive).

With `Clc1cccc(C(Cl)(Cl)Cl)n1`, the Potency result in [1], in test [2], in test [4], in test [5], in test [6] and in test [7] was “inactive” in each case. For the same compound, in test [3], the compound was called inactive.

`NC(=O)CN1CCCC1=O`: the Potency result in [1], in [2], in [4], in test [8], in test [5] and in test [6] was “inactive” throughout. Also, the Potency entry in test [10] and in test [7] was “inactive” in each case. Moreover, the results for the activity change, positive = activation in test [9] (at 42.5 µM (top of the series)) and in test [9] (at 92.4 µM (top of the series)) were 2.36% (inactive) and 6.19% (inactive), respectively.

In the case of `CCC1(c2ccc(N)cc2)CCC(=O)NC1=O` (stereo not given), the Potency result in test [1], in [2], in test [4], in test [8], in test [5] and in [6] was “inactive” each time. Moreover, the Potency entry in [10] and in [7] was “inactive” in each case. The activity change, positive = activation in [9] (at 42.5 µM (top of the series)) was 5.08% (inactive); in [9] (at 92.4 µM (top of the series)) it was -19.8% (inactive).

Regarding `[Cl-].[Cl-].[Cl-].[Fe+3]`, the Potency entry in test [1], in test [2], in [4], in [5], in test [6] and in test [7] was “inactive” in each case. Also, the result in [3] was inactive.

Regarding `CCOC(=O)c1ccccc1N`, the Potency result in [1], in [2], in [4], in test [5], in [6] and in test [10] was “inactive” in each case. Besides, the Potency result in [7] was “inactive”. Moreover, in test [3], the result was inactive.

For the compound `COC(=O)Nc1nc2ccccc2[nH]1`, the Potency entry in test [1], in [2], in test [4], in [5], in test [10] and in test [7] was “inactive” throughout. In addition, the result in [3] was inactive.

With `CCOP(=O)(O)OCC` (tested in a mixture with another compound), the Potency entry in [1], in test [2] and in test [10] was “inactive” in each case. Also, the Potency result in test [4] was “inactive and 28.2 µM (active)”; in test [5], “inactive and 48.6 µM (active)”; in [6], “inactive and 4.33 µM (active)”; in test [7], “inactive and 43.3 µM (active)”.

Take `O=[N+]([O-])/N=C1\NCCN1Cc1ccc(Cl)nc1`: the Potency result in [1], in [2], in test [4], in test [8], in test [5] and in test [6] was “inactive” throughout. Also, the Potency entry in test [10] and in test [7] was “inactive” each time. Further, the results for the activity change, positive = activation in [9] (at 42.5 µM (top of the series)) and in test [9] (at 92.4 µM (top of the series)) were 0.753% (inactive) and -0.637% (inactive), respectively.

Consider `CCC[CH2][Sn]([Cl])([Cl])[CH2]CCC`, for which the Potency was 624 nM (active) and 977 nM (active) in [1]; 1.28 µM (active) and 1.27 µM (active) in [2]; 11.4 µM (active) and 25.3 µM (active) in test [4]; 155 nM (active) and 172 nM (active) in [8]; 313 nM (active) and 219 nM (active) in test [5]; 99 nM (active) and 123 nM (active) in test [6]. In test [7], the Potency was 198 nM (active) and 138 nM (active). Moreover, the activity change, positive = activation in test [9] (at 92.4 µM (top of the series)) is -84.1% (inactive) and -80% (inactive). In addition, in [10], the Potency result was “inactive”.

With `COP(=S)(OC)SCn1nnc2ccccc2c1=O`, the Potency result in test [1], in test [2], in test [4], in test [5] and in [7] was “inactive” each time. For the same compound, the Potency in [8] is 53.4 µM (active) and 61.1 µM (active). Further, in [9] (at 92.4 µM (top of the series)), the activity change, positive = activation is -43.4% (inactive) and -47.5% (inactive).

In the case of `CN(C)P(=O)(N(C)C)N(C)C`, the Potency result in test [1], in [2], in [4], in test [8], in test [5] and in [6] was “inactive” in each case. Moreover, the Potency result in test [10] and in test [7] was “inactive” throughout. For the same compound, the activity change, positive = activation in test [9] (at 92.4 µM (top of the series)) is 5.26% (inactive) and 10.2% (inactive).

In the case of `S=c1[nH]c2ccccc2[nH]1`, the Potency result in test [1], in test [2], in test [4], in [8], in test [5] and in [6] was “inactive” throughout. Further, the Potency entry in [10] and in [7] was “inactive” throughout. Further, the activity change, positive = activation in test [9] (at 92.4 µM (top of the series)) was -4.19% (inactive) and 0.256% (inactive).

For the compound `CCCCCCCCCCCCCl`, the Potency entry in test [1], in test [2], in test [4], in test [5], in test [6] and in test [7] was “inactive” each time. In test [3], the compound was called inactive.
